Laboratory results as given in PubChem BioAssay (NCATS).
Inconclusive results are not listed. Entries that show only a call come without a potency. The source made the active and inactive calls. Unless noted, calls come from the whole dose curve; as a rule, active = well fitted curve in the direction sought with a large enough effect; inconclusive = small, poorly fitted or top-dose-only effect, or another doubt; inactive = no such curve, though single readings can be large; an effect the other way counts as inactive or inconclusive.

Tests used:
[1] = system: Zika virus NS2B-NS3 protease (linked construct); test: Primary screen NINDS Rhodamine qHTS for Zika virus inhibitors (AID 1347160); note: nearly all actives have a fitted effect of over 55% in size; note: potency is the fitted concentration of half-maximal effect
In short: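 Single-chain NS2B-NS3 protease, 25 nM, pH 8.0; compounds preincubated 15 min. Activity: Rhodamine110 release from 1.5 microM substrate over 15 min, room temperature, data fitted to 4-parameter Hill.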

[2] = target: Calcium and integrin-binding protein 1 (Homo sapiens) (UniProt Q99828); test: Primary qHTS for Identification of Calcium Integrin Binding Protein 1 (CIB1) Competitor (AID 1508620);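 note: GST tagged CIB1 binding a fluorescein labelled alphaIIb integrin peptide tracer; top concentration of the series differs between compounds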
In short: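 Fluorescence polarization competition: CIB1-GST (1 uM final) preincubated with compound 15 min at room temperature, then FITC-labeled alphaIIb peptide (100 nM final) added for another 15 min. Polarization read at Ex 480/Em 540.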

[3] = Primary qHTS for inhibitors of nuclear receptor binding SET domain protein 2 (NSD2) in an isogenic RCH-ACV NSD2 p.E1099K mutant (9B) (AID 1645876); note: potency is the fitted concentration of half-maximal effect; nearly all actives have a fitted effect of over 70% in size
[4] = Primary qHTS for inhibitors of nuclear receptor binding SET domain protein 2 (NSD2) in an RCH-ACV wild type WT cells (2C) (AID 1645877); note: potency is the fitted concentration of half-maximal effect; nearly all actives have a fitted effect of over 70% in size
[5] = target: Glutathione peroxidase 1 (Homo sapiens) (UniProt P07203); test: Primary qHTS Assay for Inhibitors of Recombinant Selenoprotein Glutathione Peroxidase 1 (GPX1) (AID 1845191); note: nearly all actives have a fitted effect of over 65% in size
In short: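 GPX1 10 nM, GR 100 nM, GSH 1 mM, NADPH 0.5 mM, CHP 0.5 mM (final). 30-min cpd preincubation, RT. Ex340/Em450 read t=0, t=15 min.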

[6] = target: Phospholipid hydroperoxide glutathione peroxidase GPX4 (Homo sapiens) (UniProt P36969); test: Primary qHTS Assay for Inhibitors of Recombinant Selenoprotein Glutathione Peroxidase 4 (GPX4) (AID 1845192); conditions: outcome: dose series up to 50 µM unless noted; note: nearly all actives have a fitted effect of over 65% in size
In short: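 qHTS, GR-coupled: GPX4 200 nM + cpd 30 min RT → GSH 1 mM, NADPH 0.5 mM, GR 100 nM → CHP 0.5 mM start; fluor 340/450 at t0 and t15 min; no-enzyme wells as control.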

[7] = target: Luciferin 4-monooxygenase (Photinus pyralis) (UniProt P08659); test: Primary firefly luciferase (FLuc) qHTS assay for identification of artifact compounds. (AID 1845220); note: nearly all actives have a fitted effect of over 60% in size
In short: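 Reaction readout was CCD-imaged luminescence, taken 5 min after adding 10 nM purified firefly enzyme to compound-treated wells holding 10 uM luciferin and ATP in pH 7.6 buffer.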

[8] = Primary fluorescence-based thiol-reactive (MSTI) qHTS assay for identification of artifact compounds. (AID 1845221);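 note: thiol-reactive compounds lower the probe fluorescence signal; nearly all actives have a fitted effect of over 65% in size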
In short: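 Compounds were incubated 1 h at room temperature in the dark with the MSTI probe (4 uM) in PBS pH 7.4, 2% DMSO. Signals were normalized between Acetyl-MSTI and MSTI.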

[9] = system: Nanoluciferase (engineered Oplophorus gracilirostris luciferase); test: Primary Nanoluciferase (NLuc) qHTS assay for identification of artifact compounds. (AID 1845222);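 note: NLuc secreted into diluted conditioned medium of S16 cells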
In short: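 Concentration-response data were obtained by luminescence after 5 min with Nano-Glo substrate at 1:100. The enzyme was diluted S16 NLuc-expressing cell medium, preincubated with compound for 15 min at RT. Curves were fitted with a 4-parameter Hill model.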

[10] = Primary redox qHTS assay for identification of artifact compounds. (AID 1845223)
In short: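 Redox-cycling detection via DTT (250 uM final) oxidation coupled to Amplex Red (25 uM)/HRP (250 mU/mL) in HBSS. 15 min preincubation plus 30 min after DTT, room temperature. Ex/Em 525/598 nm; 4-parameter Hill fit against DMSO and 10 uM DA3003.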

HeLa = test: Primary qHTS to identify gynecologic anti-cancer compounds using libraries of approved drugs and bioactive compounds (AID 1345084); conditions: Gynecologic cancer cell panel viability, ATPlite luminescence, 48 h; series mostly up to 57.5 µM; note: nearly all actives have a fitted effect of over 55% in size; note: potency is the fitted concentration of half-maximal effect
In short: (§1)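 Luminescence from the ATPlite ATP-monitoring reagent indicates viable cell number; lower signal means cytotoxicity. Cells received compound 16 h after seeding and were exposed for 48 h across five concentrations.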

Hek293T = test: as above; conditions: Gynecologic cancer cell panel viability, ATPlite luminescence, 48 h, control line for the selectivity index; series mostly up to 57.5 µM
In short: as §1

[11] = P-glycoprotein substrates identified in KB-8-5-11 adenocarcinoma cell line, qHTS therapeutic library screen (AID 1346987); note: nearly all actives have a fitted effect of over 65% in size; note: potency is the fitted concentration of half-maximal effect
In short: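 Luminescence from CellTiter-Glo, read 5 min after addition, quantified survival of KB-8-5-11 (P-gp-overexpressing) cells exposed to compounds for 72 h. AC50 was derived from concentration-response curves.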

[12] = system: Zika virus NS2B-NS3 protease (unlinked complex); test: Primary screen GU Rhodamine qHTS for Zika virus inhibitors: Unlinked NS2B-NS3 protease assay (AID 1347159); note: nearly all actives have a fitted effect of over 60% in size; note: potency is the fitted concentration of half-maximal effect
In short: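 Unlinked NS2B/NS3, 25 nM; Rhod110 peptide, 1.5 microM; compounds, up to 114 microM. Reaction run 15 min at RT in 10 mM Tris-HCl pH 8.0, 0.01% Tween 20; kinetic fluorescence change fitted with a 4-parameter Hill model.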

JEG-3 = test: Primary qHTS to identify gynecologic anti-cancer compounds using libraries of approved drugs and bioactive compounds (AID 1345084); conditions: Gynecologic cancer cell panel viability, ATPlite luminescence, 48 h; series mostly up to 57.5 µM; note: nearly all actives have a fitted effect of over 55% in size; note: potency is the fitted concentration of half-maximal effect
In short: as §1

Tov112D = test: as above; conditions: Gynecologic cancer cell panel viability, ATPlite luminescence, 48 h; series mostly up to 57.5 µM
In short: as §1

Tov-21-G = test: as above; conditions: Gynecologic cancer cell panel viability, ATPlite luminescence, 48 h; series mostly up to 57.5 µM
In short: as §1

[13] = qHTS drug screen for cell cycle checkpoint inhibitors in PARPi-resistant BRCA-mutant ovarian cancer cell lines. (AID 1963452; calls by dose curve); conditions: PEO1/OlaR viability, CellTiter-Glo luminescence, 96 h, stronger effect = lower value
In short: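 PEO1, PEO4 and PEO1/OlaR ovarian cancer cells, 600 per well, exposed 96 h at 37C to a dilution series. Viability read by CellTiter-Glo luminescence, normalized to DMSO and empty wells; activity summarized as Z-AUC.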

Sequence of Glutathione peroxidase 1 (Homo sapiens) (P07203 whole entry, looked up): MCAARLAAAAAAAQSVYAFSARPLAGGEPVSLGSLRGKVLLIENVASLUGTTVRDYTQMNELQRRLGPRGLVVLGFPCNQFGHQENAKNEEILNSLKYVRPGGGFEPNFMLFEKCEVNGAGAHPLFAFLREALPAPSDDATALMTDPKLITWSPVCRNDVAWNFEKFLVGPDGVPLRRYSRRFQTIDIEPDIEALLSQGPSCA
Sequence of Calcium and integrin-binding protein 1 (Homo sapiens) (Q99828 whole entry, looked up): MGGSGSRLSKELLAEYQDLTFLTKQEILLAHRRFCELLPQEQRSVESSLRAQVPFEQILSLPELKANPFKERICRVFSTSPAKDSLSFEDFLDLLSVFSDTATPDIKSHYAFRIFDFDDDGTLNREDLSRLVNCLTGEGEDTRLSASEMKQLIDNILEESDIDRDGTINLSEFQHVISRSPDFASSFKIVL
Sequence of Phospholipid hydroperoxide glutathione peroxidase GPX4 (Homo sapiens) (P36969 whole entry, looked up): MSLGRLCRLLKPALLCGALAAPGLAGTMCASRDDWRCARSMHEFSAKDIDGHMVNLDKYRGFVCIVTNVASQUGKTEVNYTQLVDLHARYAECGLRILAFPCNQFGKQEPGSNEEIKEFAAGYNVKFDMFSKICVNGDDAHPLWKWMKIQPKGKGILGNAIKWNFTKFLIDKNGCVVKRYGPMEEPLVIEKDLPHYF

| Compound | Potency [1] | outcome [2] | Potency [3] | Potency [4] | Potency [5] | Potency [6] | Potency [7] | Potency [8] | Potency [9] | Potency [10] | Potency (HeLa) | Potency (Hek293T) | Potency [11] | Potency [12] | Potency (JEG-3) | Potency (Tov112D) | Potency (Tov-21-G) | Z-AUC [13] | Z-AUC ([13]; measured here: PEO1 parental Z-AUC) | Z-AUC ([13]; measured here: PEO4 Z-AUC) |
| --- | --- | --- | --- | --- | --- | --- | --- | --- | --- | --- | --- | --- | --- | --- | --- | --- | --- | --- | --- | --- |
| CCOC(=O)c1cnn(-c2ccc(NC(=O)C(Cl)=C(Cl)Cl)cc2)c1C(F)(F)F | inactive | inactive | 11.5 µM (active) | 6.49 µM (active) | inactive | inactive | inactive | inactive | inactive | inactive | inactive | inactive | – | – | – | – | – | – | – | – |
| COc1cc2nc(N3CCN(C)CC3)nc(NC3CCN(Cc4ccccc4)CC3)c2cc1OC | inactive | inactive | 6.49 µM (active) | – | inactive | – | inactive | inactive | inactive | – | inactive | inactive | 16.4 µM (active) | inactive | – | – | – | – | – | – |
| O=C(O)c1ccc(O)c2ncc(N3CCCN(CCc4cccc5ccccc45)CC3)cc12 | 6.31 µM (active) | – | 4.09 µM (active) | 4.09 µM (active) | inactive | inactive | inactive | – | inactive | – | inactive | – | – | – | – | – | – | – | – | – |
| Fc1ccc(C2CCNC[C@H]2COc2ccc3c(c2)OCO3)cc1 (stereo not given in full) | inactive | inactive | 18.3 µM (active) | – | – | inactive | inactive | inactive | inactive | inactive | inactive | inactive | – | inactive | inactive | inactive | – | – | – | – |
| CCOc1cc(CNC2CCCC2)cc(Cl)c1OCc1ccc(Cl)cc1 | inactive | inactive | 11.5 µM (active) | 14.5 µM (active) | inactive | inactive | inactive | inactive | inactive | inactive | – | – | – | inactive | inactive | – | – | – | – | – |
| CC(=O)N1c2ccc(-c3ccc(C(=O)O)cc3)cc2C(Nc2ccc(Cl)cc2)CC1C (stereo not given) | 8.91 µM (active) | inactive | 0.0325 µM (active) | 0.0205 µM (active) | – | inactive | inactive | inactive | inactive | – | – | inactive | – | 20 µM (active) | – | – | 2.24 µM (active) | – | – | – |
| C[C@@H]1CCNC(=O)c2cc3ccc(C(=O)Nc4nc5ccccc5n4CCCN(C)C)cc3n21 | inactive | inactive | 16.3 µM (active) | 14.8 µM (active) | inactive | inactive | inactive | inactive | inactive | inactive | inactive | inactive | inactive | – | – | – | – | -0.825 (inactive) | -0.925 | -1.11 |
| COc1ccc(NC(=O)N2CCc3c2ccc2ccccc32)cc1N1CCN(C)CC1 | inactive | – | 14.5 µM (active) | 14.5 µM (active) | inactive | inactive | inactive | – | inactive | inactive | inactive | inactive | – | inactive | inactive | inactive | inactive | – | – | – |
| CCCc1c(C(C)C)nc(C(C)C)c([C@@H](C)O)c1-c1ccc(F)cc1O | 14.1 µM (active) | inactive | – | 14.5 µM (active) | inactive | inactive | inactive | inactive | inactive | inactive | – | inactive | – | 14.1 µM (active) | – | – | inactive | – | – | – |
| NC(=Nc1ccc(CCNCc2cccc(Cl)c2)cc1)c1cccs1 | inactive | inactive | 11.5 µM (active) | 11.5 µM (active) | inactive | inactive | inactive | inactive | inactive | inactive | inactive | inactive | 23.1 µM (active) | inactive | – | inactive | inactive | – | – | – |
| CCOP(=O)(Cc1ccc(C(=O)Nc2ccc(Br)cc2C#N)cc1)OCC | inactive | inactive | – | – | inactive | inactive | inactive | inactive | inactive | – | inactive | inactive | – | inactive | inactive | inactive | inactive | – | – | – |
| COc1ccc2c3ccnc4ccc(=O)n(c2c1)c43 | inactive | inactive | – | – | inactive | inactive | inactive | inactive | inactive | inactive | 14.1 µM (active) | – | – | – | inactive | – | – | – | – | – |
| N#Cc1ccc(-c2ccc(NC(=O)Nc3ccc(-c4ccnc5nc[nH]c45)cc3)cc2)cc1 | inactive | – | – | – | – | – | inactive | inactive | inactive | inactive | – | – | – | – | – | – | – | – | – | – |
| C=C1C(=O)O[C@H]2[C@H]1[C@@H](OC(=O)/C(C)=C\C)C[C@]1(C)O[C@@H]1[C@H]1O[C@H]1C(=C)[C@H]2O | inactive | inactive | 7.13 µM (active) | 4.5 µM (active) | inactive | inactive | inactive | inactive | inactive | inactive | inactive | – | – | inactive | – | – | – | – | – | – |
